Assay outcomes deposited in PubChem BioAssay by National Center for Advancing Translational Sciences (NCATS).
Gal4-VP16 FLuc: counter-screen for ROR gamma inhibitors: Gal4-VP16 reporter; 310,000 compounds, 3.5% hits; Potency, µM (titrated, usually from 53.6 µM), for the others: at the top dose activity, negative = inhibition, hits mostly inhibitors; Drosophila S2 Gal4-VP16 UAS-luciferase, luminescence, 20 h;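 also: Gal4-VP16 expression switched on by copper sulfate through the metallothionein promoter; nearly all actives have a fitted effect of over 50% in size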
ELG1 DNA repair: ELG1-dependent DNA repair inhibition; HEK293T ELG1-luciferase reporter, luminescence, 16 h; DNA damage induced by 5-fluorouridine; Potency, µM (highest dose often 46.1 µM), for inactives: top-dose activity change, negative = inhibition, usual class: inhibitors; 330,000 compounds, 2.3% hits; also: nearly all actives have a fitted effect of over 55% in size
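DMSO vehicle served as the neutral condition. Each well held 2,000 cells given 5-fluorouridine plus compound; after 16 hr at 37 °C/5% CO2, ONE-Glo was added and luciferase measured 30 min later.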
12-LOX inh: ALOX12 (human) lipoxygenase inhibition; AID 1671190; P18054; 580,000 compounds, 1.1% hits; purified 12hLO, xylenol orange hydroperoxide absorbance; Potency, µM (series often up to 108 µM), for the others: at the top dose activity change, negative = inhibition, most hits filed as inhibitors
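Purified human 12hLO (150 nM final) in 25 mM Hepes, 0.01% Triton X-100, pH 7.0 was preincubated 15 min at room temperature with compound. Then 40 uM arachidonic acid was added, 30 min. Hydroperoxide was read by Fe-XO absorbance ratio 573/405 nm.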
DT40 TDP1 no CPT: qHTS for Inhibitors of human tyrosyl-DNA phosphodiesterase 1 (TDP1): qHTS in cells in absence of CPT | DT40 Tdp1-/- hTDP1 cells, no CPT, ATP luminescence, 48 h | AID 686978, 2013 | 420,000 compounds, 15% hits | Potency, µM (series often up to 46.2 µM), without a hit: at the highest dose activity change, negative = growth inhibition, actives largely listed as inhibitors; also: nearly all actives have a fitted effect of over 55% in size
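Chicken DT40 Tdp1-/- cells complemented with human TDP1, screened without camptothecin (DMSO vehicle only), 400 cells/well. Compounds pin-transferred, cells incubated at 37 °C for at least 48 hr. Growth read as ATP-dependent luminescence (CellTiter-Glo, 30 min at RT).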
DT40 TDP1 CPT: DT40-hTDP1 cell growth loss with CPT | chicken DT40 Tdp1-/-;hTDP1 cells + 20 nM CPT, ATP luminescence, 48 h | Potency, µM (top dose mostly 46.2 µM), for the others: at the top dose activity change, negative = growth inhibition, actives largely listed as inhibitors | 420,000 compounds, 12% hits | AID 686979; also: nearly all actives have a fitted effect of over 55% in size
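Chicken DT40 Tdp1-/- cells complemented with human TDP1, 400 cells/well, exposed to compounds plus 20 nM camptothecin for at least 48 h at 37 C; viability read as ATP content by CellTiter-Glo luminescence.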
RORgamma inh: ROR gamma (mouse) transcription inhibition; Drosophila S2 Gal4-RORgamma UAS-luciferase reporter, 20 h; AID 2551; 310,000 compounds, 5.4% hits; Potency, µM (titrated, usually from 53.6 µM), without a hit: at the top dose activity change, negative = inhibition, actives largely listed as inhibitors; P51450; also: nearly all actives have a fitted effect of over 60% in size
Target sequence (P51450 whole entry, looked up, the tested form may be a part): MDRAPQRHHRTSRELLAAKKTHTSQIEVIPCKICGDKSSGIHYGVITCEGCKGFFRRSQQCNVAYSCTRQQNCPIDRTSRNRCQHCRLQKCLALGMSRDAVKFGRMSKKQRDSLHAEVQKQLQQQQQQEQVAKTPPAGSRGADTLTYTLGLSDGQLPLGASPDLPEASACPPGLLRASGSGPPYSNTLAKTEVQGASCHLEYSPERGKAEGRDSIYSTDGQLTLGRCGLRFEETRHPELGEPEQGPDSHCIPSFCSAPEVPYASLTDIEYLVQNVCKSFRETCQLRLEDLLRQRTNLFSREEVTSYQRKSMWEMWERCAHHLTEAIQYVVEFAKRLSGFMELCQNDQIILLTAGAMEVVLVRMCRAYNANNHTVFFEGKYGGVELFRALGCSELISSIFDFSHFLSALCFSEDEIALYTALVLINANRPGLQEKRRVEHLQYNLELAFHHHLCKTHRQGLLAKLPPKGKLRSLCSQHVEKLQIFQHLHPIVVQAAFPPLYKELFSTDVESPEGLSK
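Drosophila Schneider cells stably carrying a metallothionein-driven Gal4 DBD–ROR gamma fusion and a UAS-Photinus luciferase reporter were exposed to compound for 1 hr, then induced with copper sulfate (700 uM final) for 20 hr at ambient temperature before luminescence reading.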
Starred values were filed as active, the others as inactive; ? = inconclusive; nt = not tested or not shown; [ ] = another dose, or the depositor's remark. This is a sample that favours compounds with a hit; in the whole collection about 15% have one here. Calls follow the shape of the dose curve; as a rule, active = well fitted curve in the direction sought with a large enough effect; inconclusive = small, poorly fitted or top-dose-only effect, or another doubt; inactive = no such curve, though single readings can be large; an effect the other way counts as inactive or inconclusive. % is scaled to controls: 0 for no effect and ±100 for the full control effect; potency is read from the fitted curve at half-maximal effect.

SMILES	Gal4-VP16 FLuc	ELG1 DNA repair	12-LOX inh	DT40 TDP1 no CPT	DT40 TDP1 CPT	RORgamma inh
COc1ccc(CNc2nc(NCc3ccc(OC)cc3)n(S(=O)(=O)c3ccc(C)cc3)n2)cc1	nt	nt	16.4%	nt	nt	nt
COc1cccc(C(=O)N2CCC(N3C(=O)CCC3C(=O)NCc3ccccc3)CC2)c1 (stereo not drawn)	nt	nt	55.4%	nt	nt	nt
CC(=O)O[C@H]1CC[C@]2(C)[C@H]3CC=C4[C@@H]5[C@@H](C)[C@H](C)CC[C@]5(C(=O)O)CC[C@@]4(C)[C@]3(C)CC[C@H]2C1(C)C	7.7%	-0.9%	nt	nt	nt	?
C=C(C)COc1ccc2c(C)c(CCC(=O)Nc3nccs3)c(=O)oc2c1	nt	nt	10.1%	nt	nt	nt
O=C(NC1=C(NC2CCS(=O)(=O)C2)C(=O)c2ccccc2C1=O)c1ccccc1 (stereo not drawn)	?	?	?	2.31µM*	2.06µM*	12.6µM*
CCc1ccccc1NC(=O)c1sc2nc(C)cc(C)c2c1N	1.6%	-4.7%	-14.0%	?	18.4µM*	41.2%
COc1ccccc1NC(=O)Nc1nc(CC(=O)N2CCN(c3ccc(F)cc3)CC2)cs1	nt	16.4µM*	-9.4%	?	?	nt
O=C(Nc1ccc(F)cc1F)c1ncoc1-c1cccc(Cl)c1	nt	nt	-12.6%	nt	nt	nt
Cn1c(=O)c2cc(NC(=O)NCCc3cccs3)ccc2n1Cc1ccccc1	nt	nt	-16.0%	25.6%	?	nt
O=C(C[n+]1ccc2ccccc2c1)c1ccc(NC(=O)c2ccccc2)cc1	0.1%	?	-18.6%	7.31µM*	5.8µM*	15.1%
O=C(NCc1ccccc1)C1CCCN(C(=O)NCc2ccccc2)C1 (stereo not drawn)	22.1%	?	1.6%	4.4%	1.46µM*	-29.3%
CC(=O)c1ccc(S(=O)(=O)N2CCN(C(=O)c3cc(C)no3)CC2)cc1	nt	nt	-2.8%	nt	nt	nt
O=C(OCc1nnc(-c2ccccc2)o1)c1ccc(S(=O)(=O)NCc2ccco2)cc1	2.0%	9.7%	-32.7%	23.1µM*	?	-3.6%
Cc1ccc(CN(C)C(=O)C2CCN(c3ccc(C(F)(F)F)cn3)CC2)c(C)c1	nt	nt	-32.8%	nt	nt	nt
CC1CCN(c2nc(SCCN(C)C)c(C#N)c3c2CCCC3)CC1	nt	nt	-6.5%	nt	nt	nt
CCCC1c2nccn2CCCN1C(=O)Cn1c(=O)oc2ccccc21 (stereo not drawn)	nt	nt	39.1%	nt	nt	nt
N#Cc1ccccc1CN1CCC(Cc2nncn2-c2ccccc2)CC1	nt	nt	11.0%	nt	nt	nt
Cc1occc1C(=O)N1C[C@@H](C(=O)O)C[C@H](C(=O)NCc2ccccn2)C1	nt	nt	55.9%	nt	nt	nt
CC(=O)N1C2(C=CC1(C)C(=O)NCc1ccccn1)CCCCC2 (stereo not drawn)	?	nt	nt	nt	nt	11.2µM*
CC(C)(C)c1ccc(/C=N/Nc2ccc(S(=O)(=O)Nc3ccccc3)cc2[N+](=O)[O-])cc1	nt	nt	37.5%	nt	nt	nt
Cc1c(NC(=S)SCc2ccccc2)c(=O)n(-c2ccccc2)n1C	-10.1%	29.3%	0.3%	23.1µM*	-14.1%	?
CON(C)C(=O)CCN(Cc1ccccc1)C(=O)OC(C)(C)C	nt	-0.5%	?	?	?	nt
COc1ccccc1/C=C/C(=O)OCC(=O)c1c[nH]c2ccccc12	nt	-15.3%	283.1%	20.6µM*	?	nt
COc1ccc(NC(=O)[C@@H]2COCC(=O)N2Cc2ccc(OC)c(OC)c2)cc1Cl	nt	nt	21.2%	nt	nt	nt
Cc1ccc(S(=O)(=O)N2CCC(=O)N(CCOCc3cccc(C)c3)CC2)cc1	12.7%	-6.7%	-2.8%	?	10.3µM*	7.3%
SMILES	Gal4-VP16 FLuc	ELG1 DNA repair	12-LOX inh	DT40 TDP1 no CPT	DT40 TDP1 CPT	RORgamma inh
Cn1c(=S)c2[nH]c(SCCN3CCCC3)nc2n(C)c1=O	?	?	-15.9%	23.1µM*	?	1µM*
O=C(Nc1ccc(Cl)cc1)N1CCCC1	13.5%	?	10.4%	-1.3%	?	21.6%
N#Cc1cn(-c2ccccc2)nc1C(=O)c1ccccc1	-4.4%	2.9%	4.8%	11.6µM*	?	-12.9%
Cc1nc(C2(C)CCN(C(=O)CCc3nc4ccccc4[nH]3)CC2)no1	nt	nt	48.5%	nt	nt	nt
N=c1n(CCN2CCCC2)c2ccccc2n1CC(O)c1ccc(Cl)c(Cl)c1 (stereo not drawn)	?	?	?	3.66µM*	5.8µM*	?
CC1CCC(C(C)C)C(OC(=O)Cn2c(-c3ccc(Cl)cc3)[n+](C)c3ccccc32)C1 (stereo not drawn)	?	?	0.0%	2.06µM*	2.31µM*	?
CCN(CC)S(=O)(=O)c1cc(NC(=O)C2CC(=O)N(Cc3ccccc3)C2)ccc1Cl (stereo not drawn)	nt	?	8.6%	16.4µM*	?	nt
CCOC(=O)N1CCC(NC(=O)c2cc(S(=O)(=O)N3CCc4ccccc43)cn2C)CC1	-6.2%	?	0.0%	-19.2%	-17.3%	?
COc1ccc(NC(=O)C2Cc3c(-c4ccc5c(c4)OCO5)ccnc3O2)cc1OC (stereo not drawn)	nt	nt	-6.3%	8.2µM*	9.2µM*	nt
COc1ccc(NC(=O)C/C(C)=N/NC(=O)c2ccncc2)c([N+](=O)[O-])c1	-20.8%	8.2%	13.7%	-23.4%	-13.6%	12.6µM*
Cc1ccc(NC(=O)CN2CCCC2c2cccn2C)cc1C (stereo not drawn)	nt	1.9%	0.9%	?	-15.0%	nt
COc1ccc(CCNC(=O)c2c(C)noc2-c2ccc3c(c2)OCO3)cc1OC	nt	nt	9.0%	nt	nt	nt
O=C(Cn1ccn2nc3c(c2c1=O)CCCC3)NCc1ccccc1	nt	nt	32.0%	nt	nt	nt
CCCCNC(=O)c1ccccc1N	nt	nt	3.1%	nt	nt	nt
COc1ccc(C2c3c(n(C)c4ccccc34)C(=O)N2CC(=O)Nc2cccc(F)c2)cc1 (stereo not drawn)	nt	nt	-12.6%	?	?	nt
COc1ccccc1NC(=O)CSC1=Nc2ccccc2C2=NC(Cc3ccccc3)C(=O)N12 (stereo not drawn)	nt	nt	-19.1%	?	23.1µM*	nt
COC(=O)c1cn(C(=O)c2ccc(OC)cc2)c2ccccc12	-3.1%	5.9%	-4.5%	4.61µM*	8.2µM*	40.9%[1.91 µM]
COc1ccc(-c2cc(C(=O)NC3CCN(C(C)C)CC3)c3ccccc3n2)cc1OC	nt	nt	-28.5%	nt	nt	nt
CCn1c(O)c(/C=C2\C=Nc3ccccc32)sc1=Nc1ccccc1	-11.4%	?	-21.2%	11.6µM*	10.3µM*	33.4%
Oc1ccccc1/C=N/Nc1nn[nH]n1	-1.1%	-7.8%	16.1%	-7.0%	-7.6%	?
Cc1ccc2oc(=O)n(CCNC(=O)Nc3ccc(Cl)cc3)c2c1	nt	nt	-22.7%	16.4µM*	23.1µM*	nt
O=C(Cc1cccs1)Nc1cccc2c1CCCC2	nt	nt	7.7%	nt	nt	nt
